PubChem BioAssay
Activity calls are given as the source filed them. Unless noted, no rule for the calls is given here.

Assays:
[1] = HepG2 liver cancer cell viability effects, profiling panel, resazurin fluorescence, 24 h, PK04 Diversity Set (AID 1172); conditions: higher = more signal
[2] = basal S. cerevisiae growth modulation, no modifier, primary screen, OD600, strain BY4716, 24 h, basal condition (AID 1173); conditions: OD600, 24 h, higher = more signal, called active from +8 up or from −8 down
[3] = MM1S myeloma cell viability, profiling panel, resazurin fluorescence, basal, 24 h, PK04 Diversity Set (AID 1174); conditions: higher = more signal, called active from +8 up or from −8 down;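 also: MM1S multiple myeloma cell line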
[4] = molecular target: Dihydroorotate dehydrogenase (quinone), mitochondrial (Plasmodium falciparum (isolate 3D7)) (UniProt Q08210); assay: PfDHODH enzyme inhibitors, primary screen, biochemical, C-terminal His tag, absorbance 600 nm (AID 1175); conditions: DCIP absorbance 600 nm, higher = more signal, called active from +8 up or from −8 down;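 also: recombinant parasite enzyme with a five histidine tag at its C terminus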
Dihydroorotate dehydrogenase (quinone), mitochondrial (Plasmodium falciparum (isolate 3D7)), sequence (Q08210 whole entry, looked up): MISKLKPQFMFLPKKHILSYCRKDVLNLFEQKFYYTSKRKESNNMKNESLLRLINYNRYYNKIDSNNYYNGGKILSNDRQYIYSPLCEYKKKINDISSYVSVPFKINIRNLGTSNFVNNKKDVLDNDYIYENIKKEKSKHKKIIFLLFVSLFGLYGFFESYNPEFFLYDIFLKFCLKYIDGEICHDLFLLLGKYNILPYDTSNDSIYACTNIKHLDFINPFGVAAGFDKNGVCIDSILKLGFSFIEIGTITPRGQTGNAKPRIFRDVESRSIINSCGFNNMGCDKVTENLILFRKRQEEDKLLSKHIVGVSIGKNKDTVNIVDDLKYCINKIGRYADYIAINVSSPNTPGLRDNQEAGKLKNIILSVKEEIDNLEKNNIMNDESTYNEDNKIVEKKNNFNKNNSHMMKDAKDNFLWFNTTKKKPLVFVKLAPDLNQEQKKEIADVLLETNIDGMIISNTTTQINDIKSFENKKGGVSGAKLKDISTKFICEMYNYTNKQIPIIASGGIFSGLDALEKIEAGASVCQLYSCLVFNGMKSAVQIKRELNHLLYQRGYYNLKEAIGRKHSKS

[5] = P. aeruginosa biofilm formation inhibitors, primary screen, strain PAO1, LB-PBS medium, absorbance 600 nm (AID 1176); conditions: P. aeruginosa PAO1 growth/biofilm, A600, 12 h; higher = more signal
[6] = S. cerevisiae RM11-1a growth modifiers, primary screen, strain RM11-1a, OD600, basal, 24 h (AID 1177); conditions: OD600, 24 h, higher = more signal, called active from +8 up or from −8 down;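 also: cultures grown under basal conditions with no added stressor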
[7] = E. coli acrAB mutant growth effects, primary screen, E. coli filamentation inducers, strain DRC39, OD650, 24 h (AID 1178); conditions: higher = more signal, called active from +8 up or from −8 down;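 also: growth measured as culture turbidity by optical density at 650 nm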
[8] = E. coli acrAB mutant growth effects, primary screen, E. coli filamentation inducers, strain DRC39, OD650, 48 h (AID 1179);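 also: screen aims at cell division blockers that make cells filament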; conditions: E. coli DRC39 delta-acrAB growth, higher = more signal, called active from +8 up or from −8 down
[9] = RPMI8226 myeloma cell viability, profiling panel, resazurin fluorescence, basal, 24 h, PK04 Diversity Set (AID 1180); conditions: higher = more signal;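 also: RPMI8826 multiple myeloma cell line at 5000 cells per well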
[10] = molecular target: E3 ubiquitin-protein ligase XIAP (Homo sapiens) (UniProt P98170); assay: XIAP binders, primary screen, biophysical, small-molecule microarray, fluorescence 635 nm (AID 1181); conditions: small-molecule microarray binding, higher = more signal;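 also: score merges 667 nm emission and signal to noise over triplicate slides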
E3 ubiquitin-protein ligase XIAP (Homo sapiens), sequence (P98170 whole entry, looked up): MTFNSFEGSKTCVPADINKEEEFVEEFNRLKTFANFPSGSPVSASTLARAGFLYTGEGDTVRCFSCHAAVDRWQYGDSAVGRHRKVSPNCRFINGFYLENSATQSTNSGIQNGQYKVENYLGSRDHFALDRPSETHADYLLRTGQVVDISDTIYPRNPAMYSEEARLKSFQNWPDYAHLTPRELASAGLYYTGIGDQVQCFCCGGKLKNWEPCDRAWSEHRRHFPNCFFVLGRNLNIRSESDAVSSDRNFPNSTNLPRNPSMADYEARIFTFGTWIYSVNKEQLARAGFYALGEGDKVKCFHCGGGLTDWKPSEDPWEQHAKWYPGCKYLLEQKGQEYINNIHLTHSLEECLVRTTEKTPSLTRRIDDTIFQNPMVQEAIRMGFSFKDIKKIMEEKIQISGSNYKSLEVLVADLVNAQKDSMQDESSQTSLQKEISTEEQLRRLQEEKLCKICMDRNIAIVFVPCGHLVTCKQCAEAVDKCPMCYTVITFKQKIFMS

[11] = system: XIP peptide (Xip251-270) binding; assay: small-molecule binders of XIP peptide, primary screen, biochemical, small-molecule microarray, fluorescence 635/667 nm, 0.1 µg/mL protein (AID 1182); conditions: fluorescent protein binding, 635 nm, higher = more signal, called active from +8 up or from −8 down
XIP peptide (Xip251-270) = assay: small-molecule binders of XIP peptide, primary screen, biochemical, small-molecule microarray, fluorescence 635/667 nm, 0.5 µg/mL protein (AID 1183); conditions: small-molecule microarray binding, fluorescence 635 nm; higher = more signal
[12] = Plasmodium falciparum growth inhibition, primary screen, strain 3D7, DAPI fluorescence, 100 nL (AID 1184);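 also: parasites grown inside human red blood cells in medium with human serum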; conditions: P. falciparum 3D7 growth, 3 d, higher = more signal
[13] = molecular target: Homeobox protein Hox-A13 (Mus musculus) (UniProt Q62424); assay: inhibitors of HoxA13-DNA binding, primary screen, biochemical, fluorescence polarization, labeled oligonucleotide (AID 1185); conditions: 15 min, higher = more signal, called active from +8 up or from −8 down
Homeobox protein Hox-A13 (Mus musculus), sequence (Q62424 whole entry, looked up): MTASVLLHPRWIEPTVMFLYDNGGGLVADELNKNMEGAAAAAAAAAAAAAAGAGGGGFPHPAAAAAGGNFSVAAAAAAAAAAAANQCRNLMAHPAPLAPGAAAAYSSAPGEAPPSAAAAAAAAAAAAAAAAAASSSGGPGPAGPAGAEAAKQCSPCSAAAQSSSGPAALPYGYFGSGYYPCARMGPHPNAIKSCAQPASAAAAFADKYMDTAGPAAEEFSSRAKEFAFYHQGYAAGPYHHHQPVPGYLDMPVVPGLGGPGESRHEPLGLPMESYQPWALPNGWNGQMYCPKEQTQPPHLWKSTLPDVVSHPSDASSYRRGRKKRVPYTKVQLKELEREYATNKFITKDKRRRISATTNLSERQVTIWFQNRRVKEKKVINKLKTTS

[14] = inhibitors of hydroxyurea-induced Chk1 phosphorylation, primary screen, imaging, HeLa, phospho-Chk1 antibody, percent positive cells (AID 1186); conditions: hydroxyurea-induced phospho-Chk1 immunofluorescence imaging, higher = more signal
[15] = inhibitors of hydroxyurea-induced Chk1 phosphorylation, primary screen, imaging, HeLa, phospho-Chk1 nuclear intensity (AID 1187); conditions: hydroxyurea-induced phospho-Chk1 immunofluorescence imaging, higher = more signal

SMILES | z-score [1] | z-score [2] | z-score [3] | composite z-score [4] | z-score [5] | z-score [6] | z-score [7] | z-score [8] | z-score [9] | composite z-score [10] | composite z-score [11] | composite z-score (XIP peptide (Xip251-270)) | z-score [12] | z-score [13] | z-score [14] | z-score [15]
O=C1NC(=O)C2C1C=CC(C(O)C(c1ccccc1)c1ccccc1)N2Nc1ccc(Cl)cc1Cl (centres undefined) | -2.23 | -2.63 (inactive) | -1.05 (inactive) | 0.125 (inactive) | 0.599 (inactive) | 1.17 (inactive) | -0.659 (inactive) | -0.712 (inactive) | -1.62 | 0.236 | 0.69 (inactive) | -0.0049 | -0.289 | -4.15 (inactive) | 0.735 (inactive) | 0.889 (inactive)
C=CC[C@@]1(C(=O)NCc2ccccc2)N=C(c2ccc(OCCCO)cc2)O[C@@H]1c1ccccc1N=[N+]=[N-] | -0.453 | 0.669 (inactive) | -2.2 (inactive) | 1.92 (inactive) | 1.16 (inactive) | 2.07 (inactive) | 0.335 (inactive) | -0.899 (inactive) | -0.829 | 0.0736 | 0.0885 (inactive) | 0.764 | -1.92 | -1.72 (inactive) | -0.334 (inactive) | -0.183 (inactive)
CC(=O)N1Cc2ccccc2C[C@@]2(COC(c3ccc(OCCCO)cc3)=N2)C1=O | 1.17 | -0.797 (inactive) | -0.15 (inactive) | -0.469 (inactive) | 2.26 (inactive) | -0.723 (inactive) | 1.73 (inactive) | 2.3 (inactive) | 0.266 | 1.2 | 1.44 (inactive) | 0.81 | -2.28 | -3.13 (inactive) | -1.01 (inactive) | -1.12 (inactive)
CC(C)C[C@@H]1NC(=O)[C@@H]2C[C@H](C(=O)NCCCCCN)[C@H](c3cccc(OCCO)c3)N2C1=O | -0.573 | -1.22 (inactive) | 0.522 (inactive) | -1.78 (inactive) | 0.792 (inactive) | -2.75 (inactive) | 1.06 (inactive) | 1.75 (inactive) | 0.465 | 0.0337 | 0.0825 (inactive) | 0.758 | -0.0757 | -3.34 (inactive) | -0.356 (inactive) | -0.49 (inactive)
CCCCC=C[C@@H](NC(=O)Oc1cccc(C(F)(F)F)c1)c1ccccc1 | -1.68 | 1.74 (inactive) | -2.06 (inactive) | -3.25 (inactive) | 2.62 (inactive) | 1.37 (inactive) | -0.844 (inactive) | -0.665 (inactive) | -2.1 | 0.0748 | -0.361 (inactive) | 0.168 | -1.01 | -0.127 (inactive) | 0.38 (inactive) | -0.018 (inactive)
CCOC(=O)C[C@H]1[C@H](OC(=O)c2cc3ccccc3oc2=O)[C@@H](NC(=O)C2CCCCC2)c2cc(OCCCO)ccc2N1C(=O)c1ccccc1 | -0.687 | -0.797 (inactive) | 0.0797 (inactive) | -2.85 (inactive) | -0.259 (inactive) | -0.403 (inactive) | 1.65 (inactive) | 0.612 (inactive) | 0.285 | -0.214 | -0.194 (inactive) | 0.327 | -1.73 | -3.06 (inactive) | 0.895 (inactive) | 1.11 (inactive)
COC(=O)[C@@]1(Cc2ccc(F)cc2)[C@H]2c3cc(C(=O)N4CCCC4)n(Cc4cc(C)n(C)n4)c3C[C@H]2CN1C(=O)c1ccccc1 | -0.945 | 0.603 (inactive) | -0.642 (inactive) | -0.468 (inactive) | 0.964 (inactive) | 0.279 (inactive) | -0.375 (inactive) | -0.459 (inactive) | -1.51 | 0.17 | 1.55 (inactive) | 0.759 | -1.58 | -3.99 (inactive) | 0.611 (inactive) | 0.53 (inactive)
C=CCNC(=O)[C@@H]1[C@H]2C(=O)O[C@H](c3ccccc3)[C@H](c3ccccc3)N2[C@H](c2ccc(OCCO)cc2)[C@@]12C(=O)Nc1ccc(C#CCCO)cc12 | -0.13 | 1.02 (inactive) | -0.185 (inactive) | -1.24 (inactive) | 1.66 (inactive) | -0.114 (inactive) | -0.194 (inactive) | 0.184 (inactive) | -0.114 | -0.157 | 0.95 (inactive) | 0.77 | -1.02 | -3.63 (inactive) | 0.0523 (inactive) | 0.205 (inactive)
O=C1c2ccccc2[C@](Cc2ccccc2I)(C(=O)NC2CC2)[C@H](c2ccc(CO)cc2)N1Cc1ccccc1 | 0.621 | 0.401 (inactive) | 0.414 (inactive) | 0.159 (inactive) | 0.14 (inactive) | -0.377 (inactive) | -0.0358 (inactive) | 0.0388 (inactive) | 0.535 | -0.0663 | 0.534 (inactive) | 0.63 | -0.35 | -5.1 (inactive) | 0.0675 (inactive) | -0.345 (inactive)
